Shown are actives, neighbours in structure and some others; about 7.9% of the full set was active somewhere.
HT1080NT lethal: kills 2HG-producing HT-1080-NT fibrosarcoma cells. AID 686970. Potency, µM (titrated, usually from 46.1 µM), for inactives: top-dose activity, negative = less viability, most hits filed as cytotoxic. HT-1080-NT fibrosarcoma viability, CellTiter-Glo ATP luminescence, 48 h. 360,000 compounds, 1.6% hits;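 also: NT is the 2HG producing partner of a matched IDH1 knockdown line; 0% = DMSO-treated cells and -100% = media-only wells without cells; nearly all actives have a fitted effect of over 55% in size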
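Read-out is CellTiter-Glo luminescence after 10 minutes at room temperature, following 48 hours' compound treatment of HT-1080-NT cells (750 cells/well, RPMI, 5% FBS, 37 degrees C).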
KB-V1 cytotox: kills drug-selected multidrug resistant KB-V1 cells; KB-V1 MDR cells viability, CellTiter-Glo, 72 h; Potency, µM (doses to about 46.1 µM), actives largely listed as cytotoxic; 400,000 compounds, 3.4% hits; AID 1347076; also: % is scaled to controls: 0 for no effect and ±100 for the full control effect; nearly all actives have a fitted effect of over 60% in size
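Following 72 h at 37 degrees C with compound, KB-V1 cell viability was read by CellTiter-Glo luminescence, medium being phenol-red-free DMEM plus 10% FBS; concentration-response parameters came from normalized, curve-fitted qHTS data.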
HT1080 IDH1KD tx: toxicity to HT-1080 IDH1 knockdown cells (counter line); AID 686971; Potency, µM (top dose mostly 46.1 µM), for the others: at the top dose activity, negative = toxicity, actives largely listed as cytotoxic; 360,000 compounds, 2% hits; HT-1080 IDH1 knockdown viability, ATP luminescence, 48 h;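 also: 0% = DMSO wells and -100% = cell-free medium wells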
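CellTiter-Glo luminescence after 48 h compound exposure at 37 degrees C of IDH1-knockdown HT-1080 cells in 5% FBS RPMI. %Activity scaled between DMSO wells and cell-free media wells, with curves fitted and assigned curve classes.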
KB-3-1 tox: kills parental KB-3-1 adenocarcinoma cells | KB-3-1 viability, CellTiter-Glo ATP luminescence, 72 h | Potency, µM (series often up to 46.1 µM), hits mostly cytotoxic | 400,000 compounds, 1.4% hits | AID 1347075; also: % is scaled to controls: 0 for no effect and ±100 for the full control effect; nearly all actives have a fitted effect of over 60% in size
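Multi-concentration cytotoxicity screen in KB-3-1 cells grown in DMEM lacking phenol red with 10% FBS. After 72 h at 37 °C with compound, ATP-dependent luminescence was recorded.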
SW480 rerep: induces DNA re-replication in SW480 colon adenocarcinoma cells. 340,000 compounds, 1.8% hits. SW480 DNA re-replication, Hoechst DNA content imaging, 48 h. Potency, µM (highest dose often 46.1 µM), inactives show top-dose re-replication activation, usual class: activators; also: % of control where 0% means no effect; nearly all actives have a fitted effect of over 55% in size
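Image-based DNA-content assay: after two days of treatment, nuclei were labelled with the DNA dye Hoechst and imaged, and hits were compounds raising the count of nuclei showing high fluorescence intensity.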
MCF10A rereplic: induces DNA re-replication in MCF 10a normal breast cells; MCF 10A DNA re-replication, Hoechst nuclear intensity, 48 h; Potency, µM (series often up to 46.1 µM), for inactives: at the highest dose activity, positive = re-replication, usual class: activators; 350,000 compounds, 2.9% hits; also: % of control where 0% means no effect; nearly all actives have a fitted effect of over 50% in size
* hit, by the source's call; i = inactive; ? = inconclusive; . = not tested or not shown; [ ] = remark or other dose. Calls follow the shape of the dose curve; as a rule, active = well fitted curve in the direction sought with a large enough effect; inconclusive = small, poorly fitted or top-dose-only effect, or another doubt; inactive = no such curve, though single readings can be large; an effect the other way counts as inactive or inconclusive. Potency is read from the fitted curve at half-maximal effect.

SMILES	HT1080NT lethal	KB-V1 cytotox	HT1080 IDH1KD tx	KB-3-1 tox	SW480 rerep	MCF10A rereplic
O=c1c2c3c(sc2ncn1/N=C/c1ccc([N+](=O)[O-])o1)CCCC3	?	20.6µM*	?	20.6µM*	11.6µM*	4.11µM*
CC(C)NC(=O)c1ccc2c3n(nc2c1)-c1ccccc1CO3	?	5.8µM*	?	?	-13.4%	24.4%
NC(=O)Cn1nc(C(F)(F)F)c2c1CCCC2	3.4%	i	9.0%	i	-4.6%	-2.9%
Cc1ccc(/C=N/NC(=O)c2nnn(-c3nonc3N)c2CNc2ccccc2)cc1	-0.1%	i	-1.8%	i	23.0%	15.4%
CCSc1nnc2n1C(C)(C)Cc1ccccc1-2	2.1%	i	-1.2%	i	?	-1.3%
Cc1ccc(C(=O)CSc2nnc(COc3ccc(C#N)cc3)n2-c2ccccc2)cc1	-23.5%	i	-28.8%	i	-0.5%	8.7%
Nc1ccc(Oc2ccc3nc(-c4ccccc4)c(-c4ccccc4)nc3c2)cc1	-9.9%	?	-6.9%	?	10.6%	10.7%
Cc1c(C(=O)NC(C)C)oc2c1-c1[nH]ncc1CC2	-2.3%	i	-5.0%	i	-2.3%	-5.6%
CC(C)(C)c1ccc(CC(=O)N2CCC2(C)C(=O)NS(=O)(=O)Cc2ccccc2)cc1 (stereo not given)	14.7%	i	2.4%	i	.	.
COC1C=CC=C(C)C(=O)NC2=CC(=O)C(N)=C(CC(C)CC(OC)C(O)C(C)C=C(C)C1OC(N)=O)C2=O (stereo not given)	?	i	0.0411µM*	i	0.231µM*	64.4%
CCOC(=O)C1=C(N)OC2=C(C(=O)CC(C)(C)C2)C1c1cccs1 (stereo not given)	?	i	15.6%	i	-1.5%	0.6%
CCOC(=O)c1c(NC(=O)CN2C(=O)NC3(CCC(C)CC3)C2=O)sc(C)c1-c1ccc(C)cc1 (stereo not given)	-5.1%	i	-0.4%	i	-6.0%	3.7%
CCCSc1nnc2[nH]c(=O)cc(N)n12	9.1%	?	15.2%	i	0.8%	3.4%
Fc1ccc(OCc2nc(-c3ccncc3)n[nH]2)cc1	10.6%	i	10.0%	i	-2.5%	2.2%
COc1ccc(CCNS(=O)(=O)c2ccc(OC)c(OC)c2)cc1OC	1.4%	i	-3.9%	i	-22.2%	?
COc1cc2c(cc1OC)C(c1cccc(Br)c1)CC(=O)N2 (stereo not given)	-1.8%	i	-16.6%	i	-68.7%	?
COc1ccc(-n2ncc3c(SCC(=O)N4CCN(c5ccccc5OC)CC4)ncnc32)cc1	-2.5%	9.2µM*	-0.8%	i	0.9%	?
O=Cc1c[nH]c2ccc(NC(=O)OCc3ccccc3)cc12	-5.2%	?	-38.3%	?	13.0%	?
c1ccc(CSc2nnc(Cc3ccccc3)o2)cc1	2.1%	i	2.3%	i	0.1%	0.1%
Cc1cccc(C)c1NC(=S)N=Nc1c(O)n(C)c2ccc(S(=O)(=O)N3CCOCC3)cc12	8.4%	3.66µM*	0.6%	?	1.7%	?
CC(C)OCCCn1c(=O)c2ccccc2n2c(-c3ccccc3)nnc12	.	?	.	i	.	.
O=C(Nc1ccccc1)NN(C(=O)CCl)c1ccccc1	7.31µM*	?	4.61µM*	23.1µM*	5.8µM*	8.2µM*
CCCn1c(SC(C(=O)Nc2cccc(OC)c2)c2ccccc2)nc2ccccc2c1=O (stereo not given)	9.0%	i	8.0%	i	?	0.8%
CCOC(=O)C1=C(N)n2c(s/c(=C/c3ccco3)c2=O)=C(C(=O)OC)C1c1ccco1 (stereo not given)	13µM*	?	14.6µM*	8.2µM*	13µM*	6.51µM*
CC(=O)Nc1ccc(N(C(=O)CNC(=O)c2ccco2)C(C(=O)NCc2ccco2)c2ccccc2F)cc1 (stereo not given)	2.6%	i	0.6%	i	4.3%	3.3%
SMILES	HT1080NT lethal	KB-V1 cytotox	HT1080 IDH1KD tx	KB-3-1 tox	SW480 rerep	MCF10A rereplic
CCN(CC)c1cc(C)c2cc(NC(=O)c3ccc(OC)c(OC)c3)ccc2n1	.	i	.	16.4µM*	.	.
COc1ccc(NC(=O)CSc2nc3sc(C)c(C)c3c(=O)n2Cc2ccco2)cc1	-0.3%	?	?	i	?	14.6µM*
Cc1ccc(NC(=O)CSC2=Nc3ccccc3C3CC=NN23)c(C)c1 (stereo not given)	9.0%	13µM*	-3.4%	i	-5.2%	8.3%
Cn1c(=O)c2c(nc(Sc3ncccn3)n2Cc2ccc(Cl)cc2)n(C)c1=O	-3.4%	i	-11.7%	i	-1.3%	7.4%
O=C(CSC(=S)N1CCCC1)N(Cc1nnc(-c2ccccc2Cl)o1)C1CC1	-3.4%	4.61µM*	7.1%	i	-5.3%	0.2%
CC(C)OP(=O)(OC(C)C)/C(C=O)=N\Nc1ccc([N+](=O)[O-])cc1	20.6µM*	i	16.4µM*	?	-15.5%	0.2%
Cc1cc(C(=O)N/N=C/c2c(CO)cnc(C)c2O)c2ccccc2n1	?	i	20.6µM*	?	?	?
Cc1cccc(N=C2NN=C(c3ccccc3F)CS2)c1C	5.3%	i	-0.4%	i	22.6%	8.8%
Brc1ccc2ncnc(NCc3ccccc3)c2c1	?	?	-0.2%[9.24 µM]	11.6µM*	-1.0%	?
c1ccc(CCNc2ncnc3scc(C4COc5ccccc5O4)c23)cc1 (stereo not given)	-25.9%	13µM*	-29.5%	?	4.9%	?
O=C(O)c1ccccc1C(=O)Nc1cc(-c2ccccc2)[nH]n1	4.2%	i	16.9%	i	-0.8%	0.9%
COc1ccc(OCC2CCCN(Cc3nc(CC4CC4)no3)C2)cc1 (stereo not given)	7.2%	i	-14.7%	i	-1.6%	7.0%
C[C@H](O)[C@@H]1C(=O)N2CCc3c([nH]c4ccccc34)[C@@H]2C[C@@H]1N(C)C(=O)Nc1cc(Cl)cc(Cl)c1	16.4µM*	i	?	?	.	.
COc1ccc(S(=O)(=O)N2CCN(C(=O)c3c(C)nn(-c4ccccc4)c3C)CC2)cc1	-0.9%	13µM*	0.0%	i	-2.4%	4.7%
COc1ccc(-c2nc3cnccn3c2NCc2ccccc2)cc1SC1CCCCC1	-10.6%	i	-20.6%	i	?	11.6µM*
COc1ccccc1CNC(=O)COC(=O)Cc1cccc(F)c1	-2.3%	i	3.1%	i	-6.8%	3.3%
CCOc1ccc(C(=O)Nc2cc(S(=O)(=O)Nc3ccccc3Cl)ccc2N2CCOCC2)cc1	3.9%	6.51µM*	-2.1%	i	13.2%	3.8%
COCCn1c(=S)[nH]c2cc(C(=O)N3CCN(Cc4ccc5c(c4)OCO5)CC3)ccc2c1=O	?	2.59µM*	-10.4%	4.11µM*	?	?
CCN(CC(=O)Nc1ccc2c(c1)OCCO2)S(=O)(=O)c1cccs1	5.4%	i	14.7%	i	-2.4%	16.4µM*
Cc1c(N2C(=O)/C(=C\C3CC=CCC3)SC2=S)c(=O)n(-c2ccccc2)n1C (stereo not given)	?	i	18.4µM*	i	15.4%	?

Compound activity (PubChem BioAssay)
